According to PubChem BioAssay:
Values without a mark were called inactive. For some of these results: Results with a measured potency or affinity are listed apart. The source made the active and inactive calls. Unless noted, how the calls were made is not given here.

Experiments:
[1] = antimalarial activity against Dd2 strain (AID 2302;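 active means growth inhibition above 50% at the single 2 µM test dose, taken to imply half-maximal potency below 2 µM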;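 further: 0% = DMSO untreated growth and 100% = chloroquine plus artemisinin killed control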); settings: P. falciparum Dd2 in RBCs, LDH growth readout, 72 h; at 2 µM; active compounds read high
[2] = human hepatoma cell viability loss – ATP luminescence, cytotoxicity control for P. falciparum antimalarial project, primary screen (AID 2303;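 active means inhibition above 50%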;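 further: 0% = DMSO wells and 100% = digitonin-killed cells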); settings: HepG2 viability, 24-48 h, at 10 µM, active compounds read high
[3] = biological target: L-lactate dehydrogenase (Plasmodium falciparum (isolate CDC / Honduras)) (UniProt Q27743); assay: PfLDH activity inhibition – cell lysate, 3D7 strain, counter-screen for P. falciparum growth inhibition project (AID 2304);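 further: 0% = vehicle and 100% = reference inhibitor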; settings: P. falciparum 3D7 crude extract, LDH APAD/NBT absorbance; at 2 µM; active compounds read high
Chain of L-lactate dehydrogenase (Plasmodium falciparum (isolate CDC / Honduras)) (Q27743 whole entry, looked up): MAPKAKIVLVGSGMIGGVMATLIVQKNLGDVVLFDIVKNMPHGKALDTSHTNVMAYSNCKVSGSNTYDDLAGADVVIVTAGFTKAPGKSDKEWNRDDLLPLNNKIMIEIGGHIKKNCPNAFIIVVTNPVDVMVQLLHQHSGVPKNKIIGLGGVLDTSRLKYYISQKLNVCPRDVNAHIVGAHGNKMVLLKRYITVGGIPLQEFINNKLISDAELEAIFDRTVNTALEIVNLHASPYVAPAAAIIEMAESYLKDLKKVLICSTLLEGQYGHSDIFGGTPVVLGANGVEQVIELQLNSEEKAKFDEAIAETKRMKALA

[4] = inhibition of 3D7 malaria parasite growth – strain 3D7 (AID 2306);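 further: 0% = DMSO wells and 100% = chloroquine plus artemisinin control wells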; settings: P. falciparum 3D7 erythrocytic growth, LDH absorbance, 72 h; at 2 µM; active compounds read high
[5] = biological target: Calcium-dependent protein kinase 1 (Plasmodium falciparum (isolate 3D7)) (UniProt P62344); assay: PfCDPK1 kinase inhibitors, biochemical, TCAMS library (AID 1159585; cut-off not given, nearly all actives have IC50 up to about 0.98 µM;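 further: inhibitors leave more ATP so luminescence rises with inhibition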); settings: recombinant PfCDPK1, Kinase-Glo ATP depletion luminescence
Chain of Calcium-dependent protein kinase 1 (Plasmodium falciparum (isolate 3D7)) (P62344 whole entry, looked up): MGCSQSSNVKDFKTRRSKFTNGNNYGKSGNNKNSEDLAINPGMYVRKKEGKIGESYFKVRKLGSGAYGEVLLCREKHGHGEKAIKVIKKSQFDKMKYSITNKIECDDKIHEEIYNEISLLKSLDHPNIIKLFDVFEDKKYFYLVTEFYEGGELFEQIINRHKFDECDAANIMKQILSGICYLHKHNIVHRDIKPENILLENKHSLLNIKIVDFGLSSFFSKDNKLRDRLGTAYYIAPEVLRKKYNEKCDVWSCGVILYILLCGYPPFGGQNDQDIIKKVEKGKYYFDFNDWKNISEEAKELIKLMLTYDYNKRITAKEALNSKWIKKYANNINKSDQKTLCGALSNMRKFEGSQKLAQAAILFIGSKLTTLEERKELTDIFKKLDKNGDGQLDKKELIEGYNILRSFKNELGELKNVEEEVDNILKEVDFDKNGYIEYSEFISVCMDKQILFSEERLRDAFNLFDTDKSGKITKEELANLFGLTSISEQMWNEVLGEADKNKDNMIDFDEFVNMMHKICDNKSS

[6] = biological target: Plasmodium falciparum protein kinase 6 (PK6, PF3D7_1337100) (UniProt Q8IDW1); assay: PfPK6 kinase inhibitors, biochemical, TCAMS library (AID 1159586); settings: recombinant PfPK6, Kinase-Glo ATP depletion luminescence
Chain of Plasmodium falciparum protein kinase 6 (PK6, PF3D7_1337100) (Q8IDW1 1-305): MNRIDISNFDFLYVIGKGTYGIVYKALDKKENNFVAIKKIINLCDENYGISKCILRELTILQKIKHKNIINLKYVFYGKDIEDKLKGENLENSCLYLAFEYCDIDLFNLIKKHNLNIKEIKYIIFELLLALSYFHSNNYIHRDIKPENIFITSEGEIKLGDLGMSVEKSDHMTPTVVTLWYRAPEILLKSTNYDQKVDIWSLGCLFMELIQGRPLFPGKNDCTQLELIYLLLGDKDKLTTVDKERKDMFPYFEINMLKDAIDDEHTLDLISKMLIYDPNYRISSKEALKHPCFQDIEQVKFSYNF

[7] = biological target: Protein kinase 7 (PK7), Plasmodium falciparum 3D7 (PF3D7_0213400) (UniProt Q7YTF7); assay: inhibition of Plasmodium PK7 catalytic activity – biochemical, TCAMS antimalarial set, Kinase-Glo luminescence (AID 1159587); settings: recombinant PfPK7, Kinase-Glo ATP depletion luminescence
Chain of Protein kinase 7 (PK7), Plasmodium falciparum 3D7 (PF3D7_0213400) (Q7YTF7 1-343): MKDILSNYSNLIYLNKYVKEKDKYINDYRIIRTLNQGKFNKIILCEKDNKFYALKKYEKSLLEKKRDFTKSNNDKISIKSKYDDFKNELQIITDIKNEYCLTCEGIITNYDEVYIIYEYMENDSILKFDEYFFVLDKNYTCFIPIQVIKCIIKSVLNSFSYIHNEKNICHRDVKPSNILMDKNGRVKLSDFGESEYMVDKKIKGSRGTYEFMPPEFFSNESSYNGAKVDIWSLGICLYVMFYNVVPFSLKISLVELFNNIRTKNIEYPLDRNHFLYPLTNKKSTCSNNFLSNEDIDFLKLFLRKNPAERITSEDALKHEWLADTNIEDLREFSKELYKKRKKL

[8] = biological target: Calcium-dependent protein kinase 4 (Plasmodium falciparum (isolate 3D7)) (UniProt Q8IBS5); assay: PfCDPK4 kinase inhibitors, biochemical, TCAMS library (AID 1159588; cut-off not given, nearly all actives have IC50 up to about 0.91 µM); settings: recombinant PfCDPK4, Kinase-Glo ATP depletion luminescence
Chain of Calcium-dependent protein kinase 4 (Plasmodium falciparum (isolate 3D7)) (Q8IBS5 whole entry, looked up): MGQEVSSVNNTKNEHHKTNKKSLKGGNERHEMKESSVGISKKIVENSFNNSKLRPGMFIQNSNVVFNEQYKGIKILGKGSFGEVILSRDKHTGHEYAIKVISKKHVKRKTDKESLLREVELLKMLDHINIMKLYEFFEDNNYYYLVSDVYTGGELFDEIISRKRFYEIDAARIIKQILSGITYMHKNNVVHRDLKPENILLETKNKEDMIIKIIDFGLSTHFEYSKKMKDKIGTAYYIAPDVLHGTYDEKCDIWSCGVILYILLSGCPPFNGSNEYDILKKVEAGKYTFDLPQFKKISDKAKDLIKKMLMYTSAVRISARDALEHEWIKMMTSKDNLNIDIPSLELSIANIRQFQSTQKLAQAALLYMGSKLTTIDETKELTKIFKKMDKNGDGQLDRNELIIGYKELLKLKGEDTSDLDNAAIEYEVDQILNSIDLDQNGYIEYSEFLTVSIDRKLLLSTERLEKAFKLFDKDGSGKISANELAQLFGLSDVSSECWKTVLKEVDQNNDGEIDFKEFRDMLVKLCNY

SMILES | growth inhibition [1] | inhibition [2] | inhibition [3] [%] | growth inhibition [4] | outcome [5] | outcome [6] | outcome [7] | outcome [8]
CCCc1cc(C)ccc1OCCCON1C(NC(=O)OCC)=NC(NC(=O)OCC)=NC1(C)C | 97% (active) | 62% (active) | 0 | 95% (active) | inactive | inactive | inactive | inactive
Clc1ccc(Nc2nc3nonc3nc2Nc2ccc(Cl)c(Cl)c2)cc1 | 92% (active) | 75% (active) | 0 | 99% (active) | inactive | inactive | inactive | inactive
COc1cccc(-c2ccc(C(=O)NCC3CCCN(Cc4cccc(C(F)(F)F)c4)C3)s2)c1 (centres undefined) | 18% | 10% | 0 | 85% (active) | inactive | inactive | inactive | inactive
CC(C)NCC(O)COc1ccc(Cc2ccc(OCC(O)CNC(C)C)cc2)cc1 (centres undefined) | 18% | -8% | -5 | 100% (active) | inactive | inactive | inactive | inactive
CCCCCCCC1CC(CC(=O)Nc2ccnc3ccc(OC)cc23)CN1 (centres undefined) | 58% (active) | 22% | -2 | 90% (active) | inactive | inactive | inactive | inactive
CCc1ccc(NC(=O)c2cccc(CN3CCCN(Cc4cccc(O)c4)CC3)c2)cc1 | 50% (active) | 53% (active) | 3 | 99% (active) | inactive | inactive | inactive | inactive
N#Cc1cccc(C(=O)NC2CCN(c3ccnc(Nc4ccc(F)cc4)n3)C2)c1 (centres undefined) | 91% (active) | 4% | -8 | 98% (active) | inactive | inactive | inactive | inactive
COc1ccc(CCCc2nc(N)nc(N)c2-c2ccc(Cl)cc2)cc1 | 0% | 65% (active) | 2 | 94% (active) | inactive | inactive | inactive | inactive
Cc1ccc2c(=O)c3cc(C)ccc3[nH]c2c1 | 94% (active) | 10% | 5 | 96% (active) | inactive | inactive | inactive | inactive
CCCCc1ccc(NC(=O)Nc2ccc3c(c2)CCNCC3)cc1 | 43% | 16% | 0 | 95% (active) | inactive | inactive | inactive | inactive
c1ccc(CCNc2nc(NCC(c3ccccc3)c3ccccc3)c3[nH]cnc3n2)cc1 | 95% (active) | 9% | -1 | 100% (active) | inactive | inactive | inactive | inactive
Cc1ccccc1CNc1ccc2nc(N)nc(N)c2c1 | 90% (active) | 59% (active) | -3 | 101% (active) | inactive | inactive | inactive | inactive
O=C(/C=C/c1ccc(Cl)c(Cl)c1)NCCCCN1CCC(c2c[nH]c3ccccc23)CC1 | 11% | 57% (active) | -2 | 91% (active) | inactive | inactive | inactive | inactive
Cc1cc(C)c(C(=O)Nc2n[nH]c3nnc(-c4cccc(F)c4F)cc23)c(C)c1 | -4% | -2% | -4 | 90% (active) | inactive | inactive | inactive | inactive
FC(F)(F)c1cccc2c(NN=Cc3ccccc3)ccnc12 | 90% (active) | 10% | -4 | 101% (active) | inactive | inactive | inactive | inactive
CC(NC(=O)c1cc(-c2ccccc2)nc2c1cnn2C(C)C)C1CC1 (centres undefined) | 88% (active) | 35% | -2 | 101% (active) | inactive | inactive | inactive | inactive
Cc1ccn2c(C(=O)N3CCN(c4cccc5c4nc(-c4ccoc4)n5Cc4ccccn4)CC3)c(C)nc2c1 | 99% (active) | 2% | -1 | 98% (active) | inactive | inactive | inactive | inactive
Cc1[nH]c(C)c(-c2cccc(-c3ccc(OC(F)(F)F)cc3)c2)c(=O)c1Br | 96% (active) | 45% | 0 | 97% (active) | inactive | inactive | inactive | inactive
COc1cc(Nc2nc(N)c3cc(OC)c(OC)cc3n2)cc(OC)c1 | 102% (active) | 7% | 4 | 101% (active) | inactive | inactive | inactive | inactive

SMILES | growth inhibition [1] | inhibition [2] | inhibition [3] [%] | growth inhibition [4] | outcome [5] | outcome [6] | outcome [7] | outcome [8]
N#Cc1cc(C(=O)c2cc(Cl)ccc2O)cn(-c2cc(Cl)cc(Cl)c2)c1=O | 32% | 34% | -8 | 93% (active) | inactive | inactive | inactive | inactive
Cc1c(Cl)ccc2sc(N3CCN(C(=O)c4ccc([N+](=O)[O-])o4)CC3)nc12 | 93% (active) | -2% | 3 | 96% (active) | inactive | inactive | inactive | inactive
COc1ccc2nccc([C@@H](O)CN3CCC(NCc4cc5c(F)ccc(F)c5[nH]4)CC3)c2n1 | 76% (active) | 22% | -6 | 101% (active) | inactive | inactive | inactive | inactive
Cc1ccnc(NC(=O)c2cc(-c3cccc([N+](=O)[O-])c3)nc3onc(C)c23)c1 | 44% | 5% | -1 | 91% (active) | inactive | inactive | inactive | inactive
Cc1[nH]nc2ccc(-c3cc(OC[C@@H](N)Cc4ccccc4)cnc3-c3ccc(OCc4cccc(F)c4)cc3)cc12 | 59% (active) | 97% (active) | -5 | 98% (active) | inactive | inactive | inactive | inactive
O=C(COc1ccc(Cl)c(Cl)c1)NCCCCCN1CCCN(C(=O)Nc2ccc(Cl)c(Cl)c2)CC1 | 7% | 29% | 3 | 93% (active) | inactive | inactive | inactive | inactive
O=C(Nc1ccc(Cl)cc1)c1cc(Cl)cc2[nH]c(C(F)(F)F)nc12 | 100% (active) | 87% (active) | 2 | 100% (active) | inactive | inactive | inactive | inactive
COc1ccc(NC(=O)[C@H](CC(C)C)Nc2cc(C)nc(NCc3cccc(C)c3)n2)cc1 | 90% (active) | 24% | -1 | 101% (active) | inactive | inactive | inactive | inactive
Cc1cc(C)c(NC(=O)N[C@H]2CCN(CCCCCNC(=O)/C=C/c3ccc(Cl)c(Cl)c3)C2)c(C)c1 | 3% | 12% | -4 | 91% (active) | inactive | inactive | inactive | inactive
Cn1cnc2c(Nc3ccncc3)nc(-c3ccc4ccccc4c3)nc21 | 66% (active) | 55% (active) | 7 | 96% (active) | inactive | inactive | inactive | inactive
CCC(=O)OC(CCN(CC)CC)(c1ccccc1)c1ccccc1 | 6% | 30% | 4 | 98% (active) | inactive | inactive | inactive | inactive
Cc1cccc2[nH]c(-c3cccc(-c4cccc(C(=O)NCCc5cn(C)cn5)c4)c3)nc12 | 78% (active) | 12% | 8 | 101% (active) | inactive | inactive | inactive | inactive
CC(C)c1ccc(-c2nc3ncc(Cl)cc3[nH]2)cc1 | 77% (active) | 3% | -2 | 87% (active) | inactive | inactive | inactive | inactive
CCCCCc1ccc(NC(=O)Nc2ccc(Cn3ncc(N4CCCNCC4)c(Cl)c3=O)cc2)cc1 | 23% | 15% | 3 | 87% (active) | inactive | inactive | inactive | inactive
O=C(/C=C/c1ccc(Cl)c(Cl)c1)NCCCCCN1CCC(c2c[nH]c3ccccc23)CC1 | 7% | 33% | -2 | 99% (active) | inactive | inactive | inactive | inactive
COc1cc2nc(Nc3ccc4c(c3)OCCO4)nc(N)c2cc1OC | 80% (active) | 13% | -3 | 101% (active) | inactive | inactive | inactive | inactive
CCc1ccc(CN2CCC(CNC(=O)c3cc(-c4cccc(F)c4)cs3)C2)cc1 (centres undefined) | 4% | 23% | 2 | 84% (active) | inactive | inactive | inactive | inactive
CCCCc1ccc(NC(=O)Nc2cccc(CCNCc3ccccc3)c2)cc1 | 13% | 3% | 2 | 94% (active) | inactive | inactive | inactive | inactive
CC(C)c1ccc2[nH]c(C(=O)NC3CCC(N4CCCc5ccc(C#N)cc5C4)CC3)cc2c1 (centres undefined) | 27% | 48% | -3 | 91% (active) | inactive | inactive | inactive | inactive
